E coli Lon inh – inhibitors of E. coli Lon protease, primary screen, biochemical, fluorescence polarization. hit rate 0.42% among 360,000. P0A9M0. purified E. coli Lon protease. AID 602123, 2011. inhibition, % at 7.94 µM; in the data active means inhibition above about 13%, passing the limit was not always enough;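 further: 0% = enzyme with probe and DMSO and 100% = no enzyme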
GLD-1 RNA inh – GLD-1/TGE RNA complex disruptors, primary screen, biochemical, fluorescence polarization; AID 2280, 2010; Female germline-specific tumor suppressor gld-1 (Caenorhabditis elegans), Q17339; hit rate 0.44% among 320,000; purified GLD-1 + fluorescein TGE RNA; inhibition, % at 5.96 µM;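 active means percent inhibition above a per-plate cutoff, the plate mean of test compounds plus 3 SD, cut at about 30% in these data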;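 further: 0% = DMSO wells with GLD-1 and probe and 100% = wells lacking GLD-1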
MEX-5 binding – MEX-5 zinc finger RNA-binding disruptors – biochemical, C. elegans, fluorescence polarization, MLPCN library, primary screen. Zinc finger protein mex-5 (Caenorhabditis elegans), Q9XUB2. MEX-5/FITC-TCR2 RNA binding; stronger effect = lower value. activity score (negative = inhibition of binding), % at 10 µM. hit rate 0.38% among 300,000. AID 1832, 2009;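 active means inhibition past about -25% in most replicates, and total fluorescence under double the plate's negative control median, limit read from the data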;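 further: 0% = DMSO and -100% = 5 µM competing unlabeled TCR2 RNA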
EBV gp42 inh – Epstein-Barr virus gp42 inhibitors, primary screen, biochemical, uHTS, fluorescence polarization; Glycoprotein 42 (Epstein-Barr virus (strain AG876)), Q1HVG2; Fluorescence polarization binding assay, mP read-out; inhibition, % (tested at 21.74 µM); hit rate 0.42% among 220,000; in the data active means inhibition above about 50%
MCL1-BIM inh – inhibitors of MCL1 binding to BIM-BH3, primary screen, biochemical, fluorescence polarization. GST-MCL1 / FITC-Bim-BH3 fluorescence polarization. inhibition, % at 10.9 µM. hit rate 0.68% among 320,000. AID 2057, 2009;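 active means inhibition above the mean inhibition of all tested compounds plus 3 SD, set per campaign, cut at about 40% in these data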;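 further: 0% = DMSO wells and 100% = unlabeled Bim-BH3 peptide control; higher means more loss of mP so more displacement of Bim peptide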
Target sequence (Q07820 whole entry, looked up): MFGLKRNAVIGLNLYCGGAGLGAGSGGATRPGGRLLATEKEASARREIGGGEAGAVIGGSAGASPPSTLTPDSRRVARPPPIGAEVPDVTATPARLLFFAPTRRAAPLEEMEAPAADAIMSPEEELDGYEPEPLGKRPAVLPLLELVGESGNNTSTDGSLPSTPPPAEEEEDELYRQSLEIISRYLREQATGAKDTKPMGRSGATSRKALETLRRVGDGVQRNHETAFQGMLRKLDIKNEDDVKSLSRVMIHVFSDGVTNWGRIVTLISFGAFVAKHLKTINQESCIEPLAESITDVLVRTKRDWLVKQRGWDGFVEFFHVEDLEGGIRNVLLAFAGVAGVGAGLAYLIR
Bcl-xL primary – inhibitors of human Bcl-xL, primary screen, biochemical, fluorescence polarization, HTS. GST-Bcl-xL / FITC-Bim BH3 peptide fluorescence polarization. inhibition, % at 10.9 µM. hit rate 0.7% among 320,000. AID 2129, 2009;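 active means inhibition above the mean of all tested compounds plus 3 SD, cutoff set per campaign, cut at about 30% in these data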;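 further: 0% = DMSO wells and 100% = unlabeled Bim-BH3 peptide competitor; inhibitors lower millipolarization by displacing the labeled peptide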
Target sequence (Q07817 whole entry, looked up): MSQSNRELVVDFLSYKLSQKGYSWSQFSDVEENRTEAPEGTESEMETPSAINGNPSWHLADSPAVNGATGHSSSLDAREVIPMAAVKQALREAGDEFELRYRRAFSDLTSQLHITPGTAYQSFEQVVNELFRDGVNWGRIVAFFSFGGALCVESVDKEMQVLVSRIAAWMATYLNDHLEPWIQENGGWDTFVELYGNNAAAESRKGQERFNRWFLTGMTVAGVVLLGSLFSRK
eLon confirm – E. coli Lon protease inhibitor retest, confirmation, biochemical, fluorescence polarization. shares compounds with E coli Lon inh. purified E. coli Lon. inhibition, % at 7.94 µM. hit rate 31% among 1,400. AID 602230, 2012; in the data active means inhibition above about 16%;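 further: 0% = enzyme with probe and DMSO and 100% = no enzyme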
* hit, by the source's call. In the library only some 1.4% were active in any assay of this set; here they are far more common.

`COc1ccc(NS(=O)(=O)c2cc(NC(=O)c3ccc(=O)[nH]n3)ccc2C)cc1` gave E coli Lon inh 2, GLD-1 RNA inh 5, MCL1-BIM inh 6 and Bcl-xL primary 6.
`O=C(NC1CCCCC1)C(CCc1ccccc1)N1CCc2ccccc2C1` (centres undefined) gave E coli Lon inh 10.
CCN1C(=O)C(C)C=C(C)C=C1C (centres undefined) was read as E coli Lon inh -5.
O=C(CSc1nc(C2CC2)nc2ccccc12)N1CCCCC1 was read as E coli Lon inh -8, GLD-1 RNA inh -5, MEX-5 binding -4, MCL1-BIM inh 2 and Bcl-xL primary 6.
C(=N\Nc1nc2ccccc2[nH]1)/c1ccc2ncccc2c1 was read as E coli Lon inh -3, GLD-1 RNA inh -8, MEX-5 binding -3, EBV gp42 inh -7, MCL1-BIM inh -3 and Bcl-xL primary 0.
NC(=S)N/N=C/c1ccccc1O was read as E coli Lon inh 8, GLD-1 RNA inh -2, MEX-5 binding -3, EBV gp42 inh -6, MCL1-BIM inh 15 and Bcl-xL primary 9.
COc1ccc(NS(=O)(=O)c2ccc3c(c2)NC(=O)CCS3)cc1Cl was read as E coli Lon inh 11, GLD-1 RNA inh -5, MEX-5 binding -1, MCL1-BIM inh 5 and Bcl-xL primary 5.
Screening Cc1cccc(OCC(O)CN2C(C)(C)CC(O)CC2(C)C)c1 (centres undefined) returned E coli Lon inh 14*, GLD-1 RNA inh 6, MEX-5 binding 0, EBV gp42 inh -9, MCL1-BIM inh 5, Bcl-xL primary 6 and eLon confirm -2.
COC(=O)CN(c1ccc2c(c1)OCO2)S(C)(=O)=O was read as E coli Lon inh 17*, GLD-1 RNA inh 8, MEX-5 binding -1, EBV gp42 inh 5, MCL1-BIM inh 1, Bcl-xL primary 1 and eLon confirm 7.
For CC(C)(C)c1ccc(NC(=O)COC(=O)C2(C)CC2(Cl)Cl)cc1 (centres undefined) the results were E coli Lon inh -6, GLD-1 RNA inh 2, MEX-5 binding 1, EBV gp42 inh -16, MCL1-BIM inh -6 and Bcl-xL primary -2.
For COc1ccc(N(C)C(=O)c2cc3c(s2)-c2ccc(Cl)cc2S(=O)(=O)C3)c(OC)c1 the results were E coli Lon inh 20*, GLD-1 RNA inh 5, MEX-5 binding -5, MCL1-BIM inh 4, Bcl-xL primary 1 and eLon confirm -6.
CC(Sc1ccc(S(=O)(=O)N(C)C)cn1)C(=O)NC1CCCC1 (centres undefined) was read as E coli Lon inh 25*, GLD-1 RNA inh 6, MCL1-BIM inh 6, Bcl-xL primary 5 and eLon confirm -34.
`Cc1ccc(C2C(C(=O)c3ccco3)=C(O)C(=O)N2c2ncccn2)cc1` (centres undefined) gave E coli Lon inh -1, GLD-1 RNA inh 2, MEX-5 binding 2, EBV gp42 inh -10, MCL1-BIM inh 5 and Bcl-xL primary 7.
For Clc1ccccc1N=Nc1ccccn1 the results were E coli Lon inh active and eLon confirm 10.
Cc1ccc(NC(=O)CN(C)C(=O)COC(=O)COc2cc(C)cc(C)c2)cc1 was read as E coli Lon inh -34.
`CCN(CC)Cc1cc(O)c(CN(CC)CC)cc1O` gave E coli Lon inh 35*, MEX-5 binding -39*, EBV gp42 inh -15 and eLon confirm 30*.
O=C1c2ccccc2-c2n[nH]c3cccc1c23 was read as E coli Lon inh 23* and eLon confirm 33*.
Screening Cc1ccc(CNC(=O)COC(=O)c2ccc(S(=O)(=O)N(C)C)cc2)cc1 returned E coli Lon inh 11, GLD-1 RNA inh -1, MEX-5 binding 4, EBV gp42 inh -6, MCL1-BIM inh 3 and Bcl-xL primary 3.
`CSc1ncccc1C(=O)OCC(=O)NC12CC3CC(CC(C3)C1)C2` gave E coli Lon inh 1 and GLD-1 RNA inh 1.
`COc1ccc(NC(=O)N(C)C[C@H]2Oc3ccc(NS(=O)(=O)c4c(C)noc4C)cc3C(=O)N([C@H](C)CO)C[C@@H]2C)cc1` gave E coli Lon inh 0 and GLD-1 RNA inh 5.
Cc1ccc(-c2csc3nc(C)n(-n4cccc4)c(=O)c23)o1 was read as E coli Lon inh 21*, GLD-1 RNA inh 2, MEX-5 binding -1, EBV gp42 inh 0, MCL1-BIM inh 5, Bcl-xL primary 6 and eLon confirm -1.
CC(C)C[C@@H](CN1CCC[C@H]1CN1C(=O)C(=O)NC[C@@H]1Cc1ccccc1)N1C[C@H](Cc2ccc(O)cc2)N(CC2CCCCCC2)C(=O)C1=O was read as E coli Lon inh 11* and eLon confirm 13.
Screening CCCCC1=CC2=C(c3ccco3)C(=O)C(C)(OC(=O)c3ccc(OC)cc3)C(=O)C2=CN1CCOC (centres undefined) returned E coli Lon inh 48*, GLD-1 RNA inh 16, MEX-5 binding -5, EBV gp42 inh 13, MCL1-BIM inh 23, Bcl-xL primary 18 and eLon confirm 12.
Screening CCOC(=O)C1CCCN(C(=O)CC(c2ccccc2)c2ccccc2)C1 (centres undefined) returned E coli Lon inh -7, GLD-1 RNA inh 4, MEX-5 binding -3, EBV gp42 inh -14, MCL1-BIM inh 0 and Bcl-xL primary 2.
For Cc1cc(=O)c(C(=O)Nc2cccc(C(=O)NC3CC3)c2)nn1-c1ccccc1 the results were E coli Lon inh -10.
Screening C/C(=N\NC(=S)NCCc1ccccc1)c1cccs1 returned E coli Lon inh 101*, GLD-1 RNA inh 2, MEX-5 binding -1, EBV gp42 inh 2, MCL1-BIM inh 10, Bcl-xL primary 2 and eLon confirm 57*.
